Laboratory results as given in the supplement of paper PMC10849652.
Targets with a hit are over-represented here; the source holds about 7,900 in all. About 0.6% of all pairs of compound and target were hits. A number with no mark means an inactive call.

Sequence of UniProt Q96G23 (Q96G23 whole entry, looked up): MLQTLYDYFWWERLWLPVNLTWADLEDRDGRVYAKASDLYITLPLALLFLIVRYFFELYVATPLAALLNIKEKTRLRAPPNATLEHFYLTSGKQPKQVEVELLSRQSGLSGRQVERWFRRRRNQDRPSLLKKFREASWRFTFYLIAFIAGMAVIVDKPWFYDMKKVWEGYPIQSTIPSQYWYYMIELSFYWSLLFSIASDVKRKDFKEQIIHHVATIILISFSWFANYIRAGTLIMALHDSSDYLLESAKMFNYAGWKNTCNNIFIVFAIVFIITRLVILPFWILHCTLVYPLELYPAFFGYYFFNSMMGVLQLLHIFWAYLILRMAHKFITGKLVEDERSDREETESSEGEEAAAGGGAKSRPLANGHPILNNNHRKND
Sequence of UniProt O14757 (O14757 whole entry, looked up): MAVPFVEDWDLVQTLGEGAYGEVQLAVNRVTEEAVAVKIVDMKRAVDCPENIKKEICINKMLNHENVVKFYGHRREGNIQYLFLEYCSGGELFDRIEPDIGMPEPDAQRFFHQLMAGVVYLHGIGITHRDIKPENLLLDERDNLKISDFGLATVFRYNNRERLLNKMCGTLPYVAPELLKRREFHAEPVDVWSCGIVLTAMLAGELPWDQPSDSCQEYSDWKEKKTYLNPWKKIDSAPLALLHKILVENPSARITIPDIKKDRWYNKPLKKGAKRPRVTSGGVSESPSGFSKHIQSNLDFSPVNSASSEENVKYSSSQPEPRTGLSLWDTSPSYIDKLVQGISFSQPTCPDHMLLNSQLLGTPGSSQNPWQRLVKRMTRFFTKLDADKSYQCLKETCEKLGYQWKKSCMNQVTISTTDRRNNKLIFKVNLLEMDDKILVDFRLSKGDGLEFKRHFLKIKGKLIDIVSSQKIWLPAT
Sequence of UniProt Q7KZN9 (Q7KZN9 whole entry, looked up): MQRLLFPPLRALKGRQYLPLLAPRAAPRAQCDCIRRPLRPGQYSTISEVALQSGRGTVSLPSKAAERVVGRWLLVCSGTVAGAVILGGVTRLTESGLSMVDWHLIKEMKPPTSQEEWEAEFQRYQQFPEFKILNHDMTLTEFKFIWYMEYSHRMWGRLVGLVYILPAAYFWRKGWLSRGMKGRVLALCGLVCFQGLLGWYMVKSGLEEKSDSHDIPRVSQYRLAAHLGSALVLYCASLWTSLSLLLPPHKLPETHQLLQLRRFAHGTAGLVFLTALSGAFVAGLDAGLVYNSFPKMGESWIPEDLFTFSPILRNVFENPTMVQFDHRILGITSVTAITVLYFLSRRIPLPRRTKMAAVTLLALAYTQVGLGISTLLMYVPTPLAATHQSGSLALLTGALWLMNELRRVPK
Sequence of UniProt Q9Y646 (Q9Y646 whole entry, looked up): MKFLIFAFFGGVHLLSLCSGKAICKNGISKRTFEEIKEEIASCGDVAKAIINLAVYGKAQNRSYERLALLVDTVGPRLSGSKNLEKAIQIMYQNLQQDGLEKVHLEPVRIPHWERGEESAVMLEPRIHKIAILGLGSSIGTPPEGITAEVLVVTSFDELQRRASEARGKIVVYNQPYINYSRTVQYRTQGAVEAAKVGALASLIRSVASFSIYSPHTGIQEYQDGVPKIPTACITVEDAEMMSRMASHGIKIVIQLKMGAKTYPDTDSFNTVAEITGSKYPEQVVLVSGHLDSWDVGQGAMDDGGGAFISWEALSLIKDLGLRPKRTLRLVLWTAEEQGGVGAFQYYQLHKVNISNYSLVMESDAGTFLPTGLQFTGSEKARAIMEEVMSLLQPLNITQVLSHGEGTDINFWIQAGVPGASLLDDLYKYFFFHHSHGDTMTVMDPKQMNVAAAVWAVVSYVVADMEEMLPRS
Sequence of UniProt Q9Y6K0 (Q9Y6K0 whole entry, looked up): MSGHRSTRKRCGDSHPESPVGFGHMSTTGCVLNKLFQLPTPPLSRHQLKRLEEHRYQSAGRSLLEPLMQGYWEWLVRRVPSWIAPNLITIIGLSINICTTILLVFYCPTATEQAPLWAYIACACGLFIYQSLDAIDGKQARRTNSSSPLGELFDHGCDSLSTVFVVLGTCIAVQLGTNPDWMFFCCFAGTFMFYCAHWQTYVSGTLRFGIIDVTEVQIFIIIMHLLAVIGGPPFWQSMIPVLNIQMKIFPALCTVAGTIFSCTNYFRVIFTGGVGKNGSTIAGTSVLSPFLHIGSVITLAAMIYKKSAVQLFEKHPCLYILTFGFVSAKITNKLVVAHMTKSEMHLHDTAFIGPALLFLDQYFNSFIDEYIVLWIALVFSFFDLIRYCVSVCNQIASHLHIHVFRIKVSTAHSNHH
Sequence of UniProt O75503 (O75503 whole entry, looked up): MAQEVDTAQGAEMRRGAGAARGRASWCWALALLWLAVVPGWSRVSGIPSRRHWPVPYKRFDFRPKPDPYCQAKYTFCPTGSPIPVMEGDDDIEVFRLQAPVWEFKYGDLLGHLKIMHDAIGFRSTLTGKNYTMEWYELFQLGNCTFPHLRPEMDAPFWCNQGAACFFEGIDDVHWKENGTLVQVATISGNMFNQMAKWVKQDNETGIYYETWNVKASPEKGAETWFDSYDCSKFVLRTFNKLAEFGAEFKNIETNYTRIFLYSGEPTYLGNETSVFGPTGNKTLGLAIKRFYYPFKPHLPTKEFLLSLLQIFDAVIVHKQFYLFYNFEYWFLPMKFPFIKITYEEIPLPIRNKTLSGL
Sequence of UniProt A5YKK6 (A5YKK6 whole entry, looked up): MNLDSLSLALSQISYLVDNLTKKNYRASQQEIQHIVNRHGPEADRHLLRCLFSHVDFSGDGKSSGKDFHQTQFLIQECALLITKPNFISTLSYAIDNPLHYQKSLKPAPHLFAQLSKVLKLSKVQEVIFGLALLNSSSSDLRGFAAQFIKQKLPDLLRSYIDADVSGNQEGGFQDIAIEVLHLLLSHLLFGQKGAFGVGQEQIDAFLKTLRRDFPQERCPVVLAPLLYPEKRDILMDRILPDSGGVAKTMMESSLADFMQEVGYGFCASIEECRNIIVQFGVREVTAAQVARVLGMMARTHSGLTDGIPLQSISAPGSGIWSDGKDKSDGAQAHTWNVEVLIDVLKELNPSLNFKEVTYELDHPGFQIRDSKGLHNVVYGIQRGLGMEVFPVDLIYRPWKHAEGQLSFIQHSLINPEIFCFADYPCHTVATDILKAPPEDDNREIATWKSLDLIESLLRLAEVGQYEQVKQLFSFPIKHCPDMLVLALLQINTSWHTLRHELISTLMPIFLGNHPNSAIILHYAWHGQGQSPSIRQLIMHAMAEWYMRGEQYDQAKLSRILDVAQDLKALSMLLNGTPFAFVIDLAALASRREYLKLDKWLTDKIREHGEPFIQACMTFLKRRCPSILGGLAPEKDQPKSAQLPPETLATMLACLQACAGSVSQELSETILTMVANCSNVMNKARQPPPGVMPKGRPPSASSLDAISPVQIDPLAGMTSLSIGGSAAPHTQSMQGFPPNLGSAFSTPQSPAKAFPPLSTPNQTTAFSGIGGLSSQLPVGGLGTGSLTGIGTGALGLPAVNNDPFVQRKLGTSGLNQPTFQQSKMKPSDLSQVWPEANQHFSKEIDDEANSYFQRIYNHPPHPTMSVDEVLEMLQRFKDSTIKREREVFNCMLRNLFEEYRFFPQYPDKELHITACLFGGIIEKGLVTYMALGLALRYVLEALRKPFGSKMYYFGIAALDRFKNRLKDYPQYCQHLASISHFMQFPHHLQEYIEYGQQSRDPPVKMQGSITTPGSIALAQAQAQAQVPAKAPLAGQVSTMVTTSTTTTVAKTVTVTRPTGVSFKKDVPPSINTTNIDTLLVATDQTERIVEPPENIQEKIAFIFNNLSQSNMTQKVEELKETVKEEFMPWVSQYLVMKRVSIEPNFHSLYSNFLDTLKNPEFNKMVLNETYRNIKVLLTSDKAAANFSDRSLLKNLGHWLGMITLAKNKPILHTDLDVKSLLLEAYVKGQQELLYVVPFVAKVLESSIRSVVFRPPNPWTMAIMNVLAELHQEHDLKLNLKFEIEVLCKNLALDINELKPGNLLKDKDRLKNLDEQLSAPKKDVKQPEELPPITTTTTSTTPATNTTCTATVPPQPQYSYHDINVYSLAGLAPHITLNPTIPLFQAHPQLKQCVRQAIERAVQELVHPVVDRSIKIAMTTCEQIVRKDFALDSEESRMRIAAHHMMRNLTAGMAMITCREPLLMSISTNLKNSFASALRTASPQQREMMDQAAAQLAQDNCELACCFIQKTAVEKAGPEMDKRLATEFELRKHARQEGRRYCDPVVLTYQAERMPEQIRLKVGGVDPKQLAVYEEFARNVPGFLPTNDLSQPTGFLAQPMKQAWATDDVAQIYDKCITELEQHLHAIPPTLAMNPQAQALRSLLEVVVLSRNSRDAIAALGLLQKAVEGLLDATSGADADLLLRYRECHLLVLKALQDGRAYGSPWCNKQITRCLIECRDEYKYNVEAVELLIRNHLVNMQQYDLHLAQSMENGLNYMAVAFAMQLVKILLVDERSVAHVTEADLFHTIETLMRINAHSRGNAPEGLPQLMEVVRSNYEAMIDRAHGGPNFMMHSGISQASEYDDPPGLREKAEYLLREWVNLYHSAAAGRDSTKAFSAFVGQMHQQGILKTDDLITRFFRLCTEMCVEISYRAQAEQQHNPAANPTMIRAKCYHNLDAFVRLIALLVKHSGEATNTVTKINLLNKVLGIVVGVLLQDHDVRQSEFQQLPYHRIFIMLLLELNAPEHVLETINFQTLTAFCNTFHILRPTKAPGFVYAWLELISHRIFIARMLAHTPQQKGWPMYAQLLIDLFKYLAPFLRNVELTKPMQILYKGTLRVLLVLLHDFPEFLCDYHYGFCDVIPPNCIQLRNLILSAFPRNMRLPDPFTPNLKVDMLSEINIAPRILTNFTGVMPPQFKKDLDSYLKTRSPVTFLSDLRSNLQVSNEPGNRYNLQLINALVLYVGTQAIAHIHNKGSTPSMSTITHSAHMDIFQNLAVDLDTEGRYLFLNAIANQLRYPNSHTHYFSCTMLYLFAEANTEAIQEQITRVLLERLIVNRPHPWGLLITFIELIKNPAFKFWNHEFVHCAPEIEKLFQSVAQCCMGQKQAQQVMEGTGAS
Sequence of UniProt Q5JTJ3 (Q5JTJ3 whole entry, looked up): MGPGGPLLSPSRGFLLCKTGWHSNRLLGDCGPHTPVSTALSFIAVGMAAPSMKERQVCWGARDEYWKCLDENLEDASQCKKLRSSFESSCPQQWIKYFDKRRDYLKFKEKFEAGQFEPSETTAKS

Each target was assayed with C1=CC=C(C=C1)[C@H](COC2=CC3=C(C=C2)NC(=O)N3)NC(=O)C4=CC=CN(C4=O)CC5=CC(=C(C=C5)F)F (assay: log2 fold change, soluble protein after heating vs DMSO (PISA); higher = thermal stabilisation; K562 cells, 10 uM, 30 min; active = over 0.2 and 3.5 SD of the protein, either way, in both replicates (recomputed)).
How it was run: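 Values are thermal stability changes relative to control samples and are taken from duplicates. They are stated as log2 fold changes. Before quantification by TMTpro 16plex LC-MS/MS with equalised channel sums, K562 cells at 2×10^6 cells/mL were treated with 10 μM compound for 30 min, heated in aliquots for 3 min across 48°C-58°C, pooled, extracted in PBS with 0.5% NP-40 at 4°C, and centrifuged at 21,000xg for 90 min to give the soluble supernatant.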
CLPTM1L (UniProt Q96KA5) showed a log2 fold change of -0.011.
CDK17 isoform 2 (UniProt Q00537) was tested, and the log2 fold change was -0.095.
For COA6 isoform 2 (UniProt Q5JTJ3), the log2 fold change was 0.06.
With COX15 (UniProt Q7KZN9) the log2 fold change was -0.027.
Work on CNN3 (UniProt Q15417) yielded a log2 fold change of -0.015.
Target CHAMP1 (UniProt Q96JM3) has a log2 fold change of -0.073.
CPQ (UniProt Q9Y646) gave a log2 fold change of 0.045.
Work on CLN5 (UniProt O75503) yielded a log2 fold change of -0.003.
CES2 isoform 4 (UniProt O00748) gave a log2 fold change of 0.041.
CCNC (UniProt P24863) was tested, and the log2 fold change was -0.139.
With CDKN1B (UniProt P46527) the log2 fold change was -0.009.
CHEK1 (UniProt O14757) showed a log2 fold change of 0.006.
CEPT1 (UniProt Q9Y6K0) showed a log2 fold change of -0.064.
CCDC167 (UniProt Q9P0B6) showed a log2 fold change of 0.153.
In the case of CDK4 (UniProt P11802), the log2 fold change is reported as 0.012.
CDC25B isoform 4 (UniProt P30305) showed a log2 fold change of 0.107.
For CERS2 (UniProt Q96G23), the log2 fold change was -0.033.
With CDKN2AIP (UniProt Q9NXV6) the log2 fold change was -0.036.
CNOT1 (UniProt A5YKK6) gave a log2 fold change of -0.02.
CHP1 (UniProt Q99653) gave a log2 fold change of 0.022.
CLN3 (UniProt Q13286) was tested, and the log2 fold change was 0.005.
With CHST11 (UniProt Q9NPF2) the log2 fold change was 0.018.
Target CDC42BPB (UniProt Q9Y5S2) has a log2 fold change of -0.114.
